Test results reported in PubChem BioAssay (Tox21).
Where “and” joins values, the source holds several entries; their conditions need not be identical. Equal values may be shown once. Results filed as inconclusive are left out. Calls of active or inactive are those of the source. The call rests on the fitted dose curve; in most records, active means well fitted curve in the direction sought with a large enough effect in the repeat runs; inconclusive means weak or mixed curves; inactive means no such curve, though single readings can be large; an effect the other way counts as inactive or inconclusive.

Tests used:
[1] = qHTS RealTime-Glo MT Cell Viability Assay in HepG2 cells - 8 hour (AID 1224873); further: nearly all actives have a fitted effect of over 55% in size; further: potency means the concentration at half of the fitted maximal effect
Procedure, shortened: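 Real-time viability: cells seeded at 600 per well together with NanoLuc and cell-permeant prosubstrate, compounds added after 5 h incubation. Luminescence tracked at 0, 8, 16, 24, 32 and 40 h of exposure.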

[2] = A CellTox Green Cytotoxicity Assay to monitor cytotoxicity in HEK293 cells - 24 hour (AID 1224875); further: nearly all actives have a fitted effect of over 45% in size; further: potency means the concentration at half of the fitted maximal effect
Procedure, shortened: (§1)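 Homogeneous no-lysis format: HEK293 cell suspension mixed with CellTox Green reagent, seeded, incubated 5 h at 37 C/5% CO2, then dosed by pintool with compound in DMSO.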

[3] = A CellTox Green Cytotoxicity Assay to monitor cytotoxicity in HepG2 cells - 16 hour (AID 1224876); further: nearly all actives have a fitted effect of over 45% in size; further: potency means the concentration at half of the fitted maximal effect
Procedure, shortened: (§2)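 Fluorescent DNA-binding dye, 600 HepG2 cells/well, 5 h preincubation then compound in DMSO; same plates read at 0–40 h, 37 C.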

[4] = qHTS RealTime-Glo MT Cell Viability Assay in HepG2 cells - 32 hour (AID 1224877); further: nearly all actives have a fitted effect of over 55% in size
Procedure, shortened: (§3)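 Viability was tracked continuously by NanoLuc luminescence from prosubstrate reduced by living HepG2 cells, at successive time points over 40 h of compound exposure. Cells with reagent were preincubated 5 h at 37 °C before compound addition.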

[5] = A CellTox Green Cytotoxicity Assay to monitor cytotoxicity in HepG2 cells - 24 hour (AID 1224878); further: nearly all actives have a fitted effect of over 45% in size; further: potency means the concentration at half of the fitted maximal effect
Procedure, shortened: as §2

[6] = A CellTox Green Cytotoxicity Assay to monitor cytotoxicity in HepG2 cells - 40 hour (AID 1224879); further: nearly all actives have a fitted effect of over 40% in size
Procedure, shortened: as §2

[7] = qHTS RealTime-Glo MT Cell Viability Assay in HEK293 cells - 0 hour (AID 1224880); further: top concentration of the series differs between compounds; nearly all actives have a fitted effect of over 45% in size
Procedure, shortened: (§4)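 Measured as luminescence from the same continuously cultured HEK293 wells at successive time points (0, 8, 16, 24, 32, 40 h) after compound addition. Reagent present from seeding; dosing at 5 h; incubation 37 C.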

[8] = A CellTox Green Cytotoxicity Assay to monitor cytotoxicity in HEK293 cells - 32 hour (AID 1224881); further: nearly all actives have a fitted effect of over 40% in size; further: potency means the concentration at half of the fitted maximal effect
Procedure, shortened: as §1

[9] = A CellTox Green Cytotoxicity Assay to monitor cytotoxicity in HepG2 cells - 0 hour (AID 1224882); further: nearly all actives have a fitted effect of over 35% in size
Procedure, shortened: as §2

[10] = A CellTox Green Cytotoxicity Assay to monitor cytotoxicity in HepG2 cells - 32 hour (AID 1224883); further: nearly all actives have a fitted effect of over 50% in size; further: potency means the concentration at half of the fitted maximal effect
Procedure, shortened: as §2

[11] = A CellTox Green Cytotoxicity Assay to monitor cytotoxicity in HEK293 cells - 8 hour (AID 1224884); further: nearly all actives have a fitted effect of over 35% in size; further: potency means the concentration at half of the fitted maximal effect
Procedure, shortened: as §1

[12] = qHTS RealTime-Glo MT Cell Viability Assay in HepG2 cells - 16 hour (AID 1224885); further: nearly all actives have a fitted effect of over 50% in size; further: potency means the concentration at half of the fitted maximal effect
Procedure, shortened: as §3

[13] = qHTS RealTime-Glo MT Cell Viability Assay in HEK293 cells - 24 hour (AID 1224886); further: nearly all actives have a fitted effect of over 50% in size; further: potency means the concentration at half of the fitted maximal effect
Procedure, shortened: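 Viability tracked continuously by luminescence as live cells reduce a prosubstrate for NanoLuc; HEK293 cells preincubated 5 h, compound-treated at 37 C, and read at 0, 8, 16, 24, 32 and 40 h.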

[14] = qHTS RealTime-Glo MT Cell Viability Assay in HEK293 cells - 8 hour (AID 1224887); further: nearly all actives have a fitted effect of over 50% in size; further: potency means the concentration at half of the fitted maximal effect
Procedure, shortened: as §4

[15] = A CellTox Green Cytotoxicity Assay to monitor cytotoxicity in HEK293 cells - 16 hour (AID 1224888); further: nearly all actives have a fitted effect of over 35% in size; further: potency means the concentration at half of the fitted maximal effect
Procedure, shortened: as §1

[16] = A CellTox Green Cytotoxicity Assay to monitor cytotoxicity in HepG2 cells - 8 hour (AID 1224890); further: nearly all actives have a fitted effect of over 45% in size; further: potency means the concentration at half of the fitted maximal effect
Procedure, shortened: as §2

[17] = qHTS assay to identify small molecule antagonists of the androgen receptor (AR) signaling pathway using the MDA cell line in the presence of 0.5 nM R1881 - cell viability counter screen (AID 1259242); further: nearly all actives have a fitted effect of over 45% in size; further: potency means the concentration at half of the fitted maximal effect
Procedure, shortened: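 Human breast carcinoma MDA-kb2 cells, cultured without CO2, receive compounds alongside 0.5 nM (final) R1881 agonist. After 16 hr at 37C, viability is taken as live-cell protease signal.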

[18] = qHTS RealTime-Glo MT Cell Viability Assay in HEK293 cells - 40 hour (AID 1224874); conditions: RealTime-Glo luminescence; max response: active compounds read low; further: nearly all actives have a fitted effect of over 50% in size; further: potency means the concentration at half of the fitted maximal effect
Procedure, shortened: as §4

[19] = qHTS RealTime-Glo MT Cell Viability Assay in HepG2 cells - 0 hour (AID 1224889); further: nearly all actives have a fitted effect of over 50% in size
Procedure, shortened: as §3

[20] = qHTS assay to identify small molecule antagonists of the estrogen receptor alpha (ER-alpha) signaling pathway using the BG1 cell line in the presence of 0.1 nM 17-beta-estradiol - cell viability counter screen (AID 1259241); further: nearly all actives have a fitted effect of over 40% in size
Procedure, shortened: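 Cells were plated and left 24 hr, compounds in DMSO were pinned in, 17beta-estradiol was added to 0.1 nM final, and after 22 hr CellTiter-Fluor reagent was added for 30 min before fluorescence was read.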
On the % scale 0 is the no-effect control and ±100 the full control effect.

Oc1ccccc1O
active: Potency [13] 49.6 µM and 24.5 µM
inactive: Potency [1] | Potency [2] | Potency [3] | Potency [4] | Potency [5] | Potency [6] | Potency [7] | Potency [8] | Potency [9] | Potency [10] | Potency [11] | Potency [12] | Potency [14] | Potency [15] | Potency [16] | Potency [17]

O=C(c1ccc(O)c(O)c1)c1ccc(O)cc1O
active: Potency [18] 24.5 µM
inactive: Potency [1] | Potency [4] | Potency [7] | Potency [9] | Potency [11] | Potency [12] | Potency [14] | Potency [19] | Potency [16] | Potency [20] | Potency [17]

CC1(C)CCC[C@]2(C)[C@H]3CCO[C@]3(C)CC[C@@H]12
inactive: Potency [1] | max response [18] 4.7% | Potency [3] | Potency [5] | Potency [6] | Potency [7] | Potency [9] | Potency [10] | Potency [12] | Potency [14] | Potency [19] | Potency [20] | Potency [17]

O=C(O)[C@H](O)[C@@H](O)[C@H](O[C@@H]1O[C@H](CO)[C@H](O)[C@H](O)[C@H]1O)[C@H](O)CO
inactive: Potency [1] | Potency [2] | Potency [3] | Potency [4] | Potency [5] | Potency [6] | Potency [7] | Potency [8] | Potency [9] | Potency [10] | Potency [11] | Potency [12] | Potency [13] | Potency [14] | Potency [15] | Potency [19] | Potency [16] | Potency [20] | Potency [17]

Cc1ccc(C(C)C)cc2c(C)ccc1-2
inactive: Potency [1] | max response [18] -5.67% | Potency [2] | Potency [3] | Potency [5] | Potency [6] | Potency [7] | Potency [8] | Potency [9] | Potency [10] | Potency [12] | Potency [14] | Potency [15] | Potency [19] | Potency [16] | Potency [20] | Potency [17]

CC[C@H](C)COC(=O)/C=C/c1ccc(N=Cc2ccc(OC)cc2)cc1
inactive: Potency [1] | Potency [3] | Potency [4] | Potency [9] | Potency [11] | Potency [15] | Potency [19] | Potency [16] | Potency [20]
active: Potency [18] 21.8 µM | Potency [13] 21.8 µM

COC(=O)c1ccccc1OC
inactive: Potency [1] | max response [18] 2.19% | Potency [2] | Potency [3] | Potency [5] | Potency [6] | Potency [7] | Potency [8] | Potency [9] | Potency [10] | Potency [11] | Potency [12] | Potency [13] | Potency [19] | Potency [16] | Potency [20]

CC(C)(C)c1ccc(C(O)CCCN2CCC(C(O)(c3ccccc3)c3ccccc3)CC2)cc1 (stereo not given)
active: Potency [1] 10.7 µM | Potency [18] 4.77 µM | Potency [2] 9.52 µM | Potency [3] 10.7 µM | Potency [5] 8.49 µM | Potency [8] 8.49 µM | Potency [10] 5.35 µM | Potency [11] 21.3 µM | Potency [12] 7.56 µM | Potency [14] 8.49 µM | Potency [15] 13.4 µM | Potency [16] 15.1 µM | Potency [17] 16.8 µM
inactive: Potency [9] | Potency [19]

CCCCCC/C=C\CCCCCCCC(=O)O
inactive: Potency [1] | max response [18] -4.29% | Potency [2] | Potency [3] | Potency [6] | Potency [7] | Potency [8] | Potency [9] | Potency [10] | Potency [11] | Potency [12] | Potency [13] | Potency [14] | Potency [15] | Potency [19] | Potency [20] | Potency [17]

CC(=O)OCC=C(C)C
inactive: Potency [1] | max response [18] -1.54% | Potency [2] | Potency [4] | Potency [7] | Potency [8] | Potency [9] | Potency [11] | Potency [13] | Potency [14] | Potency [15] | Potency [19] | Potency [16] | Potency [20] | Potency [17]

CC1(C)CC(O)CC(C)(C)N1
inactive: Potency [1] | max response [18] -4.64% | Potency [2] | Potency [3] | Potency [5] | Potency [6] | Potency [7] | Potency [8] | Potency [9] | Potency [10] | Potency [11] | Potency [12] | Potency [14] | Potency [15] | Potency [19] | Potency [16] | Potency [20] | Potency [17]
